Measured values published in PubChem BioAssay AID1159580 (chemical genetic matrix, 2015).
Values joined by “and” are separate entries in the source; they are usually repeats but may differ in a detail not shown here. Equal entries are not always repeated. The campaign covered roughly 5,500 compounds. About 2,000 (36%) were called active. Another 18% or so got no clear call; they are omitted. No stated cut-off is given here; in the data, active means normalized growth mostly below about 0.91 (no sharp cut-off); inconclusive means no clear call, values can overlap the other calls; inactive means mostly above about 0.92. The list shows a part of the results.

Assay: chemical genetic growth profiling, strain panel (AID 1159580);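 further: tested at 20 µM; growth read once vehicle control cultures reached saturation at 30 °C; 1 = growth at the plate median or of vehicle wells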
Details: S. cerevisiae deletion strains, growth OD

Measured: normalized growth

COc1ccc(C[C@H]2NC[C@H](O)[C@H]2OC(C)=O)cc1
0.133 (active) and 0.945 (inactive): locus YHR030C, strain SLT2, stronger effect = lower value
0.596 (active) and 0.961 (inactive): locus YJL095W, strain BCK1, stronger effect = lower value
active: locus YAL013W, strain DEP1, stronger effect = lower value 0.0582 | locus YAL021C, strain ccr4, stronger effect = lower value 0.397 | locus YAL026C, strain drs2, stronger effect = lower value 0.762 | locus YAL030W, strain snc1, stronger effect = lower value 0.713 | locus YBL061C, strain skt5, stronger effect = lower value 0.803 | locus YBR009C, strain hhf1, stronger effect = lower value 0.516 | locus YBR023C, strain chs3, stronger effect = lower value 0.823 | locus YBR231C, strain swc5, stronger effect = lower value 0.648 | locus YBR279W, strain paf1, stronger effect = lower value 0.869 | locus YCL011C, strain gbp2, stronger effect = lower value 0.659 | locus YCL016C, strain dcc1, stronger effect = lower value 0.791 | locus YCL069W, strain vba3, stronger effect = lower value 0.904 | locus YCR088W, strain abp1, stronger effect = lower value 0.835 | locus YDL005C, strain med2, stronger effect = lower value 0.122 | locus YDL035C, strain GPR1, stronger effect = lower value 0.222 | locus YDL074C, strain BRE1, stronger effect = lower value 0.242 | locus YDL101C, strain DUN1, stronger effect = lower value 0.306 | locus YDL134C, strain PPH21, stronger effect = lower value 0.533 | locus YDL192W, strain arf1, stronger effect = lower value 0.447 | locus YDR069C, strain doa4, stronger effect = lower value 0.117 | locus YDR101C, strain arx1, stronger effect = lower value 0.874 | locus YDR150W, strain NUM1, stronger effect = lower value 0.656 | locus YDR162C, strain NBP2, stronger effect = lower value 0.0621 | locus YDR195W, strain ref2 0.698 | locus YDR297W, strain sur2, stronger effect = lower value 0.838 | locus YDR318W, strain mcm21, stronger effect = lower value 0.7 | locus YDR334W, strain swr1, stronger effect = lower value 0.901 | locus YDR388W, stronger effect = lower value 0.161 | locus YDR392W, strain spt3, stronger effect = lower value 0.622 | locus YDR502C, strain sam2, stronger effect = lower value 0.734 | locus YEL037C, strain rad23, stronger effect = lower value 0.895 | locus YEL061C, strain CIN8, stronger effect = lower value 0.598 | locus YER015W, strain faa2, stronger effect = lower value 0.81 | locus YER016W, strain bim1, stronger effect = lower value 0.9 | locus YER167W, strain BCK2, stronger effect = lower value 0.704 | locus YFR010W, strain ubp6, stronger effect = lower value 0.104 | locus YGL086W, strain mad1, stronger effect = lower value 0.501 | locus YGL173C, strain kem1, stronger effect = lower value 0.885 | locus YGL248W, strain PDE1, stronger effect = lower value 0.298 | locus YGL253W, strain hxk2, stronger effect = lower value 0.575 | locus YGR078C, strain PAC10, stronger effect = lower value 0.523 | locus YGR135W, strain pre9, stronger effect = lower value 0.272 | locus YGR229C, strain SMI1, stronger effect = lower value 0.0868 | locus YGR252W, strain gcn5, stronger effect = lower value 0.68 | locus YHR013C, strain ard1, stronger effect = lower value 0.336 | locus YHR027C, strain rpn1, stronger effect = lower value 0.717 | locus YHR079C, strain IRE1 (second series), stronger effect = lower value 0.916 | locus YHR129C, strain ARP1, stronger effect = lower value 0.831 | locus YHR200W, strain rpn10, stronger effect = lower value 0.494 | locus YIL066C, strain RNR3, stronger effect = lower value 0.258 | locus YIL073C, strain SPO22, stronger effect = lower value 0.119 | locus YIR030C, strain dcg1, stronger effect = lower value 0.919 | locus YJL092W, strain hpr5, stronger effect = lower value 0.89 | locus YJL095W, strain BCK1 (second series), stronger effect = lower value 0.84 | locus YJL129C, strain trk1, stronger effect = lower value 0.479 | locus YJL164C, strain tpk1, stronger effect = lower value 0.622 | locus YJL166W, strain qcr8, stronger effect = lower value 0.622 | locus YJL187C, strain SWE1 (second series), stronger effect = lower value 0.32 | locus YJR043C, strain POL32, stronger effect = lower value 0.524 | locus YJR075W, strain HOC1, stronger effect = lower value 0.174
inactive: locus YBR021W, strain FUR4, stronger effect = lower value 1.05 | locus YBR171W, strain sec66, stronger effect = lower value 1 | locus YBR229C, strain ROT2, stronger effect = lower value 1.01 | locus YCL029C, strain bik1, stronger effect = lower value 0.961 | locus YDL040C, strain nat1, stronger effect = lower value 1 | locus YDL185W, strain tfp1, stronger effect = lower value 0.993 | locus YDR001C, strain nth1, stronger effect = lower value 0.964 | locus YDR137W, strain rgp1, stronger effect = lower value 0.942 | locus YDR159W, strain sac3, stronger effect = lower value 1.09 | locus YDR335W, strain msn5, stronger effect = lower value 0.927 | locus YEL003W, strain gim4, stronger effect = lower value 0.984 | locus YEL061C, strain CIN8 (second series), stronger effect = lower value 0.937 | locus YER110C, stronger effect = lower value 1 | locus YER111C, strain swi4, stronger effect = lower value 0.981 | locus YER155C, strain BEM2 (second series), stronger effect = lower value 0.938 | locus YER155C, strain BEM2, stronger effect = lower value 1.01 | locus YGL078C, strain dbp3, stronger effect = lower value 0.981 | locus YGL167C, strain pmr1, stronger effect = lower value 1.02 | locus YGL227W, strain vid30, stronger effect = lower value 0.989 | locus YGL240W, strain doc1, stronger effect = lower value 0.994 | locus YHR079C, strain IRE1, stronger effect = lower value 0.921 | locus YHR094C, strain hxt1, stronger effect = lower value 1 | locus YHR142W, strain chs7, stronger effect = lower value 0.92 | locus YIL125W, strain kgd1, stronger effect = lower value 1.01 | locus YJL115W, strain asf1, stronger effect = lower value 1.02 | locus YJL134W, strain LCB3, stronger effect = lower value 1.02 | locus YJL154C, strain vps35, stronger effect = lower value 1.01 | locus YJL168C, strain set2, stronger effect = lower value 1.01 | locus YJR066W, strain TOR1, stronger effect = lower value 0.911
